Results published in PubChem BioAssay AID1903 (Southern Research Specialized Biocontainment Screening …, 2009).
Among all 310,000 compounds or so, about 1,200 (0.39%) were called active. A selection follows. Measured potencies and affinities stand elsewhere. A number with no mark means an inactive call. How the calls were made is not given here.

Target: Large T antigen (Simian virus 40) (UniProt P03070)
Assay: TAg ATPase/helicase activity blockers – biochemical (AID 1903)
Details: SV40 large T antigen ATPase/helicase inhibition assay; at 20 µM; active compounds read high

Chain of Large T antigen (Simian virus 40) (P03070 whole entry, looked up): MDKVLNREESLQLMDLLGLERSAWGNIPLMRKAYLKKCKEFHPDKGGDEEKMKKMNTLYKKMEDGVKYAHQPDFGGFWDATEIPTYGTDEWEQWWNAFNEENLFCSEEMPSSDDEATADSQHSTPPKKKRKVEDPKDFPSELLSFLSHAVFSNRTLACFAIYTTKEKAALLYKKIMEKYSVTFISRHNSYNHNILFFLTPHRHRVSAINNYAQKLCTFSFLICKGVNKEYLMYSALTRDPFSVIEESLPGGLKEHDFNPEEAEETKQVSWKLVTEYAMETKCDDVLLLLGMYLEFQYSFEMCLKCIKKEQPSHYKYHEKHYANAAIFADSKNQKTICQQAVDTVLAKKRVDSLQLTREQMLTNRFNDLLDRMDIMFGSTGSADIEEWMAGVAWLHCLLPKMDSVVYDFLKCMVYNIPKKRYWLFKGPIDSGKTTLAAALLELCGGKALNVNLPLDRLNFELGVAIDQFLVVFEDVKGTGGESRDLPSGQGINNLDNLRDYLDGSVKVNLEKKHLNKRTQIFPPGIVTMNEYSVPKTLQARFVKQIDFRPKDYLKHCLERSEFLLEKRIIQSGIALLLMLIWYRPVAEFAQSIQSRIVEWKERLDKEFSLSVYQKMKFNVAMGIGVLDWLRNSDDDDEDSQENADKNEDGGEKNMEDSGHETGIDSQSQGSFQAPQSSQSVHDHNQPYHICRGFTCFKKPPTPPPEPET

Structure (SMILES)	inhibition [%]
CC(C)CCNC(=O)c1cccc(S(=O)(=O)N2CCc3ccccc32)c1	11.5
COC(=O)c1c(NC(=O)COC(=O)c2ccccn2)sc(C)c1C	11.7
COc1cc(-c2nnc(SCc3ccccc3Cl)o2)cc(OC)c1OC	4.19
COc1cc(-c2nnc(SCc3cc(=O)oc4cc(C)ccc34)o2)cc(OC)c1OC	0.12
COc1ccccc1-c1nc2c(c(SCC(=O)N3CCCCC3)n1)Cc1c(CO)cnc(C)c1O2	4.68
Cc1sc2ncn(CC(=O)NCc3ccccn3)c(=O)c2c1S(=O)(=O)N1CCOCC1	-0.92
Nn1c(SCC(=O)N2CCCCCC2)nnc1-c1ccncc1	2.98
Cc1ccc([C@@H]2CC=C(C(=O)O)[C@H](c3ccc(Cl)cc3)N2S(=O)(=O)c2ccc(C)cc2)cc1	21.6
Cc1ccc(S(=O)(=O)N2[C@@H](c3ccccc3)C(C(=O)O)=CC[C@H]2c2ccc(Cl)cc2)cc1	17.2
Cc1ccc(C(=O)COC(=O)CNC(=O)CNC(=O)c2ccc(C)cc2)cc1	10.1
COc1cc(NC(=O)c2cc([N+](=O)[O-])ccc2NC(=O)CN2CCN(c3ccccn3)CC2)cc(OC)c1	2.42
Cc1ccc(NC(=O)NCCN2CCCCC2)cc1	12.7
Cc1cc(C)c(S(=O)(=O)NCCn2c(C)cc3ccccc32)c(C)c1	3.6
NS(=O)(=O)c1ccc(-c2ccc(/C=C3\NC(=S)NC3=O)o2)cc1	34.2
NS(=O)(=O)c1ccc(-c2ccc(/C=C3\C(=O)Nc4ccccc43)o2)cc1	3.06
COc1ccccc1/C=C/C(=O)N1CCCC1	16.6
Cn1cc([N+](=O)[O-])c(C(=O)NC2CCCCCCC2)n1	11.7
O=S(=O)(Nc1ccc(N2CCOCC2)cc1)c1ccc(Cl)s1	36.6
CCOc1cc(N2CCOCC2)c(OCC)cc1NC(=O)C(C)C	5.9
CCOc1cc(N2CCOCC2)c(OCC)cc1NS(=O)(=O)c1cc(NC(C)=O)ccc1OC	9.72
CCOc1cc(N2CCOCC2)c(OCC)cc1NC(C)C(=O)N1CCN(CC)CC1 (stereo not given)	4.25
COc1ccccc1CNC(=O)C(CC(C)C)NC(=O)C1CCC(C)CC1 (stereo not given)	12.9
COc1ccc(/C=N/NC(=O)Cc2csc(Nc3cccc(C(F)(F)F)c3)n2)c(OC)c1	4.64
O=C(O)C1Nc2c(C(F)(F)F)ccc(Cl)c2C2C=CCC12 (stereo not given)	17.1

Structure (SMILES)	inhibition [%]
CCOC(=O)C1Nc2c(F)cc(C)cc2C2C=CCC12 (stereo not given)	26
O=C(O)C1Nc2c(C(=O)N3CCOCC3)cccc2C2C=CCC12 (stereo not given)	34.2
CCOC(=O)C1Nc2ccc(Br)cc2C2C=CCC12 (stereo not given)	7
CCNc1ccc(C(=O)OCC)cc1NC(=O)c1cccc(S(=O)(=O)N(C)c2ccccc2)c1	-1.52
CC1CN(CCOCCSc2ccccc2)CC(C)O1 (stereo not given)	-2.63
COC(=O)CNc1cc(S(=O)(=O)N2CCCCC2)ccc1Oc1cccc(C)c1	5.08
COc1ccc(Cn2c(-c3ccc(OC)cc3)nc3c(c(=O)c4ccccc4n3C)c2=O)cc1	4.69
c1ccc2c(NCCCN3CCOCC3)c3ccccc3nc2c1	3.76
Cc1csc2c(NCCCN3CCOCC3)ncnc12	5.93
O=C(O)COc1ccc(/C=N/n2c(COc3ccccc3)nc3ccccc3c2=O)cc1	1.95
O=c1c2ccccc2nc(COc2ccccc2)n1/N=C/c1ccc(O)cc1O	5.35
COc1ccc(/C=N/n2c(COc3ccccc3)n[nH]c2=S)cc1OC	32.6
CCOc1cc(/C=N/n2c(COc3ccccc3)n[nH]c2=S)ccc1O	19.9
CCCc1nc2ccccc2c(=O)n1/N=C/c1ccccc1O	-9.27
CCCc1nc2ccccc2c(=O)n1/N=C/c1ccc(O)cc1	6.26
O=C1COc2ccc(C(=O)COC(=O)c3cc(S(=O)(=O)NCc4ccccc4)ccc3O)cc2N1	13
Cc1cc(Cl)ccc1NC(=O)CN1C(=O)NC2(CCCc3ccccc32)C1=O (stereo not given)	25.2
CCOC(=O)CN1C(=O)SC(CC(=O)Nc2nccs2)C1=O (stereo not given)	2.87
O=C(COC(=O)Cc1ccccc1F)NNC(=O)c1ccc([N+](=O)[O-])cc1	22.7
FC(F)Oc1ccc(-n2cc(-c3ccccc3)[n+]3c2CCCCC3)cc1	10.7
COc1ccccc1NC(=S)N1CCN(c2cccc(C)c2C)CC1	-4.85
COc1ccccc1NS(=O)(=O)c1ccc(O)cc1	7.04
O=C(O)CN1C(=O)S/C(=C\c2cccnc2)C1=O	16.2
O=C(CCc1nnc(-c2ccsc2)o1)NCc1ccccc1OC(F)(F)F	3.5

Structure (SMILES)	inhibition [%]
CN(C)S(=O)(=O)c1ccc(NC(=O)c2ccccn2)cc1	-5.42
O=C(NCc1ccco1)C1CC(=O)N(c2ccc(F)cc2)C1 (stereo not given)	9.04
O=C(NCc1ccco1)C1CC(=O)N(c2ccc(Cl)cc2)C1 (stereo not given)	-4.21
[O-][n+]1ccccc1SCc1ccccc1	10.4
[O-][n+]1ccccc1/C=C/c1ccccc1	7.12
COc1ccc(NC(=O)C2CCN(S(=O)(=O)c3cccc4nonc34)CC2)c(OC)c1	10.9
CC1CCN(CCCCOc2ccc([N+](=O)[O-])cc2)CC1	20.7
O=C(CN1CCCN(Cc2ccc(F)cc2)S1(=O)=O)NC1CCCC1	1.85
Cc1ccc(NC(=O)NC2CCCCCCC2)cc1	3.82
O=C(Nc1ccc(Cl)cc1)NC1CCCCC1	0.423
O=C(c1ccc2c(c1)OCO2)N1CCC2(CC1)Oc1ccc(Cl)cc1C(=O)C21CC(c2cccnc2)=NO1 (stereo not given)	6.56
O=C(CCn1c(=O)oc2cc(Cl)ccc21)Nc1ccc(N2CCOCC2)cc1	12.7
O=C(CCn1c(=O)oc2ccccc21)Nc1cccc(Cl)c1	6.5
CCCCN(C(=O)c1ccc(S(=O)(=O)N2CCCC2)cc1)C1CCS(=O)(=O)C1 (stereo not given)	2.38
O=C(COc1ccc(Br)cc1)NNC(=S)NCc1ccccc1	15
O=S1c2ccccc2Nc2ccccc21	8.27
COC(=O)/C(C#N)=C1/C=Cc2ccccc2N1	9.95
OC[C@H]1OC(O)[C@@H](O)[C@@H](O)[C@@H]1O (stereo not given in full)	12.2
O=C(CSc1ccccc1C(=O)O)NC12CC3CC(CC(C3)C1)C2	7.17
O=C(Cn1nc(C(=O)O)c2ccccc2c1=O)NC12CC3CC(CC(C3)C1)C2	3.68
N#Cc1ccsc1NC(=O)CN1CCN(S(=O)(=O)c2ccc3ccccc3c2)CC1	-5.22
O=C(CCc1c[nH]c2ccccc12)NC(Cc1c[nH]c2ccccc12)C(=O)O (stereo not given)	11.4
NNC(=O)c1ccccc1CO	3.38
CNC(=O)c1ccccc1Sc1ccccc1CO	10.3

Structure (SMILES)	inhibition [%]
O=[N+]([O-])c1cccc(/C=N/N2CCN(c3ccccn3)CC2)c1	15.9
COc1ccccc1CNC(=O)c1ccccc1C(=O)NC(CC(C)C)C(=O)NCc1ccccc1OC (stereo not given)	14
COc1ccc2[nH]c3c(=O)n(CCCCCC(=O)NCCC(C)C)c(=S)[nH]c3c2c1	5.88
CCCCNC(=O)CCCCn1c(=S)[nH]c2c([nH]c3ccc(OC)cc32)c1=O	9.54
COc1ccc2[nH]c3c(=O)n(CCCCC(=O)NCCC(C)C)c(=S)[nH]c3c2c1	9.9
CCCNC(=O)CCCCn1c(=S)[nH]c2c([nH]c3ccc(OC)cc32)c1=O	10.7
CCc1nc2oc3ccccc3c(=O)c2c(=O)n1Cc1ccccc1	2.01
Cn1ccnc1SCC(=O)c1cccc(Br)c1	23.2
Cc1cc(C)c(NC(=O)COC(=O)CSc2ccc(Br)cc2C)c(C)c1	-2.91
CC(=O)c1ccc(O)c(CO)c1	8.31
O=C(O)c1ccc(O)c(O)c1	8.73
O=C(CSc1nnc(Cn2c(=O)sc3ccccc32)n1-c1ccccc1)N1CCCCCC1	2.86
COCCCNCCOCCOc1ccc(C)cc1[N+](=O)[O-]	0.35
Cc1cccc(NC(=S)NNc2cccc(Cl)c2)c1	23.5
CCOc1ccc(C(=O)c2ccc(OCC)c(N)c2)cc1N	3.54
CCOc1ccc(S(=O)(=O)N(CC)CC)cc1N	-1.97
CC(=O)c1ccc(NC(=O)CN2CCC(C(=O)c3ccc(F)cc3)CC2)cc1	25.6
O=C(CN1CCN(C2CCCCC2)CC1)Nc1ccc(Br)cc1	3.84
CN(C)c1ccc(NC(=O)CN2CCC(NC(=O)C3CCCCC3)CC2)cc1	28.2
COc1ccc(C(=O)C2CCN(CC(=O)Nc3ccc(C)cc3)CC2)cc1	-0.7
Cc1ccc(NC(=O)CN2CCC(C(=O)c3ccc(F)cc3)CC2)cc1	11.8
O=C(CN1CCC(C(=O)c2ccc(F)cc2)CC1)Nc1ccc(F)cc1	3.44
COc1cccc(-c2ccc(NC(=O)C3CCCN(Cc4cnc(C)n4C)C3)cc2)c1 (stereo not given)	12.9
